{
  "source": "the supplement of paper PMC9492666",
  "note": "Structures can show the parent of a compound that is named as a salt.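 Further: viability read by CCK-8 kit in 96-well plates, part of a combination screen pairing lipid-metabolism-targeting compounds with erastin.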",
  "data": [
    {"test_system": "MDA-MB-231", "test": "relative cell viability, compound + erastin, vs DMSO (fraction of DMSO control); higher = less growth inhibition", "conditions": "72 h", "values": [
      {"smiles": "COc1ccc(CN2CCNCC2)c(OC)c1OC", "note": "[Trimetazidine dihydrochloride] + CCOc1ccccc1-n1c(C(C)N2CCN(C(=O)COc3ccc(Cl)cc3)CC2)nc2ccccc2c1=O [erastin]", "relative cell viability": 0.55},
      {"smiles": "Cc1cc(C)c(S(=O)(=O)N(CCc2cccc(Br)c2)Cc2ccc(-c3cccc(S(C)(=O)=O)c3)cc2)c(C)c1", "note": "+ CCOc1ccccc1-n1c(C(C)N2CCN(C(=O)COc3ccc(Cl)cc3)CC2)nc2ccccc2c1=O [erastin]", "relative cell viability": 0.777},
      {"smiles": "COc1cc(N(C)C)cc(CN(C)CCc2ccc([N+](=O)[O-])cc2)c1O", "note": "[CDC25 Phosphatase Inhibitor I] + CCOc1ccccc1-n1c(C(C)N2CCN(C(=O)COc3ccc(Cl)cc3)CC2)nc2ccccc2c1=O [erastin]", "relative cell viability": 0.781},
      {"smiles": "CCOC(=O)c1c(NC(=O)CN2CCN(C(=O)c3ccco3)CC2)sc2c1CCC2", "note": "+ CCOc1ccccc1-n1c(C(C)N2CCN(C(=O)COc3ccc(Cl)cc3)CC2)nc2ccccc2c1=O [erastin]", "relative cell viability": 0.839},
      {"smiles": "Cc1nc(Nc2cnn(C3CCNCC3)c2)nc2c1N(C)C(=O)c1cc3ccccc3cc1N2C", "note": "+ CCOc1ccccc1-n1c(C(C)N2CCN(C(=O)COc3ccc(Cl)cc3)CC2)nc2ccccc2c1=O [erastin]", "relative cell viability": 0.421},
      {"smiles": "C=CCc1ccc(O)c(-c2cc(CC=C)ccc2O)c1", "note": "[Magnolol] + CCOc1ccccc1-n1c(C(C)N2CCN(C(=O)COc3ccc(Cl)cc3)CC2)nc2ccccc2c1=O [erastin]", "relative cell viability": 1.02},
      {"smiles": "O=C(O)c1cc2c(Cl)c(N3CCN(S(=O)(=O)c4c(Cl)cccc4Cl)CC3)ccc2o1", "note": "[Vonafexor] + CCOc1ccccc1-n1c(C(C)N2CCN(C(=O)COc3ccc(Cl)cc3)CC2)nc2ccccc2c1=O [erastin]", "relative cell viability": 0.989}
    ]}
  ]
}
